PrP 5UTR inh: inhibition of PrP 5' UTR reporter expression. cell-based PrP 5' UTR mRNA reporter, plate reader. inhibition, % (no concentration beside the values). 340,000 tested, 0.35% active. AID 488862, 2010; in the data active = inhibition above about 52%
FadD28 binding: inhibitors of FadD28 bisubstrate probe binding, primary screen, biochemical, fluorescence polarization, single point | Mycobacterium tuberculosis FadD28 fatty-acid-AMP ligase | inhibition, % at 12.5 µM | 360,000 tested, 0.22% active | AID 588549, 2011; in the data active = inhibition above about 8.5%, passing the limit was not always enough
PrPC TRFRET: inhibitors of human cell surface prion protein PrPC, primary screen, cell-based, TR-FRET. Major prion protein (Homo sapiens), P04156. TR-FRET read-out. inhibition, % at 13.8 µM. 370,000 tested, 0.43% active. AID 720596, 2013; in the data active = inhibition above about 24%
BH1578 lux ind: inducers of Vibrio cholerae quorum light production without autoinducers, primary screen, BH1578 luxS cqsA deficient, single point. V. cholerae BH1578 lux reporter, luminescence, 6 h. 350,000 tested, 0.16% active. activation, % at 18.7 µM; in the data active = activation mostly above about 9.7%, no sharp cut-off
SSB-PriA inh: inhibitors of Klebsiella pneumoniae PriA binding to SSB C-terminal tail, primary screen, biochemical, AlphaScreen. PriA–SSB C-terminal tail interaction (Klebsiella pneumoniae). inhibition, % at 33 µM. AlphaScreen SSBct-PriA binding, biotinylated peptide. AID 1272365, 2023. 430,000 tested, 0.6% active; in the data active = inhibition mostly above about 37%, no sharp cut-off; inactive = mostly below about 20%
PrP UTR cherry: prion 5' UTR mRNA inhibition, cherry-pick retest; 1,100 tested, 48% active; AID 504592, 2011; shares compounds with PrP 5UTR inh; inhibition, % at 2.5 µM; cell-based prion protein 5' UTR reporter, plate reader; in the data active = inhibition above about 54%
A number is an active result; . = inactive; / = no result given. The list is not random: actives were taken first. Their share in the collection is about 1.4%.

SMILES	PrP 5UTR inh	FadD28 binding	PrPC TRFRET	BH1578 lux ind	SSB-PriA inh	PrP UTR cherry
COc1ccc(-c2noc(Cn3nc(-c4ccc(C)c(C)c4)ccc3=O)n2)cc1	/	/	/	/	.	/
Cc1ccc(C2(SCC(N)C(=O)O)c3ccccc3-c3ccccc32)cc1 (stereo unspecified)	89	.	.	.	.	.
O=C(CCn1nnc2ccccc21)N/N=C\c1c(O)ccc2ccccc12	/	/	/	/	.	/
Cc1ccc(C(=O)O/N=C(\N)c2ccccn2)cc1C	87	.	.	.	.	77
O=C(NCC1CCN(c2ccncc2)CC1)C(=O)Nc1cc(F)ccc1F	/	/	/	/	.	/
Nc1ncnc(Oc2cccc3cccnc23)c1[N+](=O)[O-]	67	.	.	.	.	.
Cc1ccc(-c2cc3c(N=O)c4ccccc4c-3n[nH]2)cc1	78.8	.	.	.	.	80.7
CCc1ccc(-c2cn3nc(C)c(C)nc3n2)cc1	85	.	.	.	.	.
CCCN1CCCc2cc(CCNC(=O)C(=O)Nc3ccc(OCC)cc3)ccc21	/	/	/	/	.	/
COc1ccc(-c2csc(NC(=O)/C=C/c3cccs3)n2)cc1OC	/	/	/	/	.	/
Cc1nc2nc(-c3ccc(F)cc3)cn2nc1C	.	.	.	.	.	/
COC(=O)c1ccccc1NC(=O)Cn1c(-c2nonc2N)nc2ccccc21	70	.	/	.	.	91
C/C=C/COC(=O)c1[nH]c2c(c1C)C(=O)CC(c1ccco1)C2 (stereo unspecified)	62	.	.	.	.	85
O=C(NCc1cccs1)C(Cc1ccccc1)NS(=O)(=O)c1cccs1 (stereo unspecified)	.	.	.	.	.	/
CON=C(CS(=O)Cc1ccc(Cl)cc1)c1ccc(Cl)cc1 (stereo unspecified)	/	/	/	/	.	/
O=C(C1=C(O)C(=O)N(CCCN2CCOCC2)[C@@H]1c1ccccn1)c1ccco1	/	/	/	/	.	/
CC(C)(C)c1nc(SCC(=O)NC2CCCC2)c2ccccc2n1	.	.	.	.	.	/
CC(=O)O[C@H]1[C@H]2O[C@]23[C@@H]2CC[C@]4(O)C[C@@H](O)CC[C@]4(C)C2CC[C@]3(C)[C@H]1c1ccc(=O)oc1 (stereo partly specified)	94	.	/	.	.	91
CCOC(=O)c1ccc(CNC(=O)CCC(=O)O)cc1	67	.	.	.	.	.
OCC1=C[C@@H](O)[C@@H]2C=CO[C@@H](O[C@@H]3O[C@H](CO)[C@@H](O)[C@H](O)[C@H]3O)[C@H]12	65.4	.	.	.	.	.
COc1ccc(N/C=C/C(=O)c2cc(OC)c(OC)c(OC)c2)cc1	71	.	.	.	.	89
Cc1ccc(C(=O)O/N=C(\N)c2ccccn2)cc1	87	.	.	.	.	94
COCc1nnc(NS(=O)(=O)c2ccc(OC)cc2)s1	62	.	.	.	.	.
CCCCOc1ccccc1-c1cc2c(SCC(=O)Nc3ccc(Cl)cc3)nccn2n1	/	/	/	/	.	/
O=C1CS(=O)(=O)N(Cc2cccc(F)c2)c2ccc(Br)cc21	.	.	.	.	.	/
SMILES	PrP 5UTR inh	FadD28 binding	PrPC TRFRET	BH1578 lux ind	SSB-PriA inh	PrP UTR cherry
Cc1cc(C)cc(-n2nnn(C3CC(=NNC(N)=S)C4OCC3O4)c2=S)c1 (stereo unspecified)	/	/	/	/	.	/
COc1ccc(C(=O)c2cc([N+](=O)[O-])ccc2N2CCOCC2)cc1	83	.	.	.	.	80
Fc1cccc(Cl)c1Cn1ccnc1	/	/	/	/	.	/
Cc1nc(NC(=O)c2nnn(-c3ccccc3F)c2-c2ccncc2)sc1C	/	/	/	/	.	/
CC(C)(C)c1ccc(C(=O)O/N=C(\N)c2ccccn2)cc1	77	.	.	.	.	75
Cc1cccc(C(=O)O/N=C(\N)c2ccccn2)c1	56	.	.	.	.	75
Cc1c(C(=O)OCC(C)C)[nH]c2c1C(=O)CC(c1ccco1)C2 (stereo unspecified)	70	.	.	.	.	85
C[C@H]1CCC/C=C/C2C[C@H](O)CC2[C@H](O)/C=C/C(=O)O1 (stereo partly specified)	81	.	/	.	/	90
Cc1ccc(Oc2cc(N3CCNCC3)nc(C)n2)cc1	/	/	/	/	.	/
COC(=O)C(O)(c1ccc(N(C)C)cc1)C(F)(F)F (stereo unspecified)	66	.	.	.	.	.
N/C(=N\OC(=O)c1cccc(F)c1)c1ccccn1	.	.	.	.	/	/
CCN(CC)C(=O)c1ccc(NC(=O)c2cccc(C(F)(F)F)c2)cc1	78.1	.	.	.	.	.
CCOc1ccc(C(=O)c2cc([N+](=O)[O-])ccc2N2CCOCC2)cc1	58	.	.	.	.	72
O=C(c1c[nH]c(=O)c(Cl)c1)N1CCN(c2cc(C(F)(F)F)ncn2)CC1	/	/	/	/	.	/
O=C(Cc1ccc(Cl)cc1)Nc1ccc(C(=O)N2CCOCC2)cc1	62.6	.	.	.	.	.
Cc1ccc(C(=O)/C=C/Nc2ccccn2)cc1	76	.	.	.	/	62
Cc1cccc(N2CCN(C(=O)c3coc(NC(=O)c4cnccn4)n3)CC2)c1	/	/	/	/	.	/
CCCOc1ccc2cc(-c3ccccn3)c(=O)oc2c1	78	.	.	.	.	57
CCCS(=O)(=O)N1CCCC(C(=O)NC2CCCC(C)C2C)C1 (stereo unspecified)	86	.	.	/	.	.
Cc1ccc(Sc2cnc3ccccc3n2)cc1	87.7	.	.	/	.	.
NNc1nc(-c2ccccc2)c2cc(Br)ccc2n1	.	.	.	.	.	/
N/C(=N\OC(=O)c1ccccc1)c1ccccn1	.	.	.	.	/	/
C=CCOc1ccccc1CN1C(=O)C(O)(CC(C)=O)c2cc(Br)ccc21 (stereo unspecified)	/	/	/	/	.	/
COc1cccc(S(=O)(=O)N2CC(C)CC(C)C2)c1 (stereo unspecified)	/	/	/	/	.	/
CC(C)(C)n1ncc2c(=O)n(CC(=O)OCc3ccccc3)cnc21	59.9	.	.	.	.	.
COc1c(S(=O)(=O)N2CCN(c3ccc(C)cc3C)CC2)ccc(Cl)c1Cl	/	/	/	/	.	/
COc1ccc(OC)c(-c2nnc3n2N=C(c2ccc(OC)c(OC4CCCC4)c2)CS3)c1	65	.	.	.	.	86
CC(=O)Nc1ccc(S(=O)(=O)Nc2cccc3cccnc23)cc1	.	.	.	.	.	/

Bioassay records from PubChem BioAssay.
